{"source": "PubChem BioAssay (NCATS)", "note": "Records with an inconclusive call do not appear. A number with no mark means an inactive call. Active and inactive are the calls of the source. The call rests on the fitted dose curve; in most records, active means well fitted cell-killing curve with a large enough effect; inconclusive means small, poorly fitted or top-dose-only effect; inactive means flat fitted curve, though single readings scatter. On the % scale 0 is the no-effect control and ±100 the full control effect.", "data": [{"test": "qHTS of pediatric cancer cell lines to identify multiple opportunities for drug repurposing: Primary screen for TC32 cells (AID 1347089); further: nearly all actives have a fitted effect of over 60% in size", "settings": "TC32 Ewing sarcoma viability, CellTiter-Glo luminescence, 48 h; series mostly up to 45.8 µM; activity change, negative = cytotoxic: at the top concentration", "excerpt": "Drug repurposing or repositioning has been offered as a strategy for drug development in oncology programs. This approach has special potential for childhood cancers and other rare or orphan diseases, where the expected return on new drug development has been a disincentive to pharmaceuticals.\nIn this project we exploit the poly-pharmacology of drugs to discover new indications via phenotypic screening of a panel of 19 well-characterized cell lines derived from solid tumors seen in children and adolescents. The goal is to identify approved drugs with previously unrecognized anticancer properties that has the potential to reveal new mechanisms and biological processes involved in carcinogenesis or drug resistance. We employed a titration-based paradigm (quantitative high-throughput screening or qHTS), where all compounds were tested at multiple concentrations for their effect on cell viability. Concentration-response curves (CRCs) were derived directly from the primary screen, and both potency and efficacy values were used to identify compounds with robust bioactivity profiles. We screened the NIH Chemical Genomics Center (NCGC) Pharmaceutical Collection (NPC) and Mechanism Interrogation Plate (MIPE) small molecule collections of approved and investigational compounds against these cell lines; and measured metabolically active cells after 48 hours of compound treatment as a proxy for cell viability.\nAssay Submitter: Nathalia J. Martinez, National Center for Advancing Translational Sciences, National Institutes of Health, Rockville, MD, USA; email: natalia.martinez@nih.gov\n[1] Shen, M et al. Quantitative high-throughput phenotypic screening of pediatric cancer cell lines identifies multiple opportunities for drug repurposing. Oncotarget 2017 Dec 19;9(4):4758-4772. PMID 29435139.\nThe cells were obtained from University of North Carolina (UNC), Pediatric Preclinical Testing Program (PPT), and Coriell Institute (CI).\nqHTS cell viability assay:\nCells were assayed in growth media at a density of 500-1,000 cells/well. Five microliters of cells were dispensed into 1,536-well, white, solid-bottom, TC-treated plates (Greiner Bio One) using a multidrop dispenser and incubated at 37 degrees C, 5% CO2, under a humidified atmosphere for 5 hours. Twenty-three nanoliters of compounds and controls (neutral control DMSO or positive control bortezomib at final concentration of 2.3 uM) were subsequently transferred by Kalypsys pintool. For primary screens, the MIPE collection was tested at 11-point dilutions (final concentrations range from 0.78 nM to 46 µM) and the NPC collection at 8-point dilutions (final concentrations range from 0.59 nM to 46 µM). Compounds tested in follow-up screens were assayed at 11-point dilutions. Cells were incubated for 48 hours, followed by addition of 3 uL of CellTiter-Glo (Promega). After a 15min incubation at room temperature, samples were analyzed for luminescence intensity using a ViewLux High-throughput CCD imager equipped with clear filters.", "values": [{"smiles": "OCC(CO)N[C@H]1C[C@](O)(CO)[C@@H](O)[C@H](O)[C@H]1O", "activity change, negative = cytotoxic": "9.63%"}, {"smiles": "CCCOC(=O)c1ccccc1", "activity change, negative = cytotoxic": "15.2%"}, {"smiles": "O=C(CCCN1CCN(c2ccccn2)CC1)c1ccc(F)cc1", "activity change, negative = cytotoxic": "-11.5%"}, {"smiles": "CC1(C)Oc2ccc(C#N)cc2[C@@H](N2CCCC2=O)[C@@H]1O", "activity change, negative = cytotoxic": "7.53%"}, {"smiles": "COc1ccc2c(c1)C(=O)N(CCc1ccc(S(=O)(=O)NC(=O)NC3CCCCC3)cc1)C(=O)C2(C)C", "activity change, negative = cytotoxic": "7.7%"}, {"smiles": "O=C1OC(OC(=O)c2cccnc2Nc2cccc(C(F)(F)F)c2)c2ccccc21", "note": "(stereo not given)", "activity change, negative = cytotoxic": "4.77%"}, {"smiles": "O=C1NS(=O)(=O)c2ccccc21", "activity change, negative = cytotoxic": "14.3%"}, {"smiles": "CCN(CC)CCNC(C(=O)OCCC(C)C)c1ccccc1", "note": "(stereo not given)", "activity change, negative = cytotoxic": "3.66%"}, {"smiles": "CC(=O)Oc1c(C)c(C)c2c(c1C)CC[C@@](C)(CCC[C@H](C)CCC[C@H](C)CCCC(C)C)O2", "activity change, negative = cytotoxic": "2.44%"}, {"smiles": "NC(=O)NNc1ccccc1", "activity change, negative = cytotoxic": "-0.292%"}, {"smiles": "O=C(Oc1ccccc1C(=O)O)c1ccccc1O", "activity change, negative = cytotoxic": "17%"}, {"smiles": "O=C(O)Cc1sc(-c2ccccc2)nc1-c1ccc(Cl)cc1", "activity change, negative = cytotoxic": "6.74%"}, {"smiles": "CCCCN(CCCC)CCCOC(=O)c1ccc(N)cc1", "activity change, negative = cytotoxic": "12.3%"}, {"smiles": "O=C1N=C(O)CN1/N=C/c1ccc(-c2ccc([N+](=O)[O-])cc2)o1", "activity change, negative = cytotoxic": "4.7%"}, {"smiles": "NC(=O)c1ncn([C@@H]2O[C@H](CO)[C@@H](O)[C@H]2O)n1", "activity change, negative = cytotoxic": "8.91%"}, {"smiles": "Cc1cc(C(C#N)c2ccc(Cl)cc2)c(Cl)cc1NC(=O)c1cc(I)cc(I)c1O", "note": "(stereo not given)", "activity change, negative = cytotoxic": "-8.63%"}, {"smiles": "CCCCC(CC)COC(=O)c1ccccc1O", "note": "(stereo not given)", "activity change, negative = cytotoxic": "8.93%"}, {"smiles": "O=c1cc[nH]c(=S)[nH]1", "activity change, negative = cytotoxic": "0.833%"}, {"smiles": "Nc1ccc(S(=O)(=O)Nc2ccc(Cl)nn2)cc1", "activity change, negative = cytotoxic": "5.76%"}, {"smiles": "CN(C)CCCN1c2ccccc2CCc2ccccc21", "activity change, negative = cytotoxic": "-0.93%"}, {"smiles": "CC(CN1c2ccccc2Sc2ccccc21)N(C)C", "note": "(stereo not given)", "activity change, negative = cytotoxic": "1.23%"}, {"smiles": "CCN(CC)C(C)CN1c2ccccc2Sc2ccccc21", "note": "(stereo not given)", "activity change, negative = cytotoxic": "11.2%"}, {"smiles": "C/C(=C(\\CCOP(=O)(O)O)SC(=O)c1ccccc1)N(C=O)Cc1cnc(C)nc1N", "activity change, negative = cytotoxic": "9.22% [at 4.81 µM]"}, {"smiles": "CN1CCN(C2Cc3ccccc3Sc3ccc(Cl)cc32)CC1", "note": "(stereo not given)", "activity change, negative = cytotoxic": "-19.5%"}, {"smiles": "C[C@H]1O[C@H](O[C@H]2[C@H](O)[C@@H](O)[C@@H](O[C@H]3[C@H](O)[C@@H](O)[C@H](O)O[C@@H]3CO)O[C@@H]2CO)[C@H](O)[C@@H](O)[C@@H]1N[C@H]1C=C(CO)[C@@H](O)[C@H](O)[C@H]1O", "activity change, negative = cytotoxic": "11.9%"}, {"smiles": "CCCCOc1cc(C(=O)OCCN(CC)CC)ccc1N", "activity change, negative = cytotoxic": "6.74%"}, {"smiles": "CC1CC(OC(=O)C(O)c2ccccc2)CC(C)(C)N1C", "note": "(stereo not given)", "activity change, negative = cytotoxic": "3.68%"}, {"smiles": "CC(=O)OCC(=O)[C@@]1(O)CC[C@H]2[C@@H]3CCC4=CC(=O)CC[C@]4(C)[C@H]3C(=O)C[C@@]21C", "activity change, negative = cytotoxic": "-19.4%"}, {"smiles": "CC/C=C(\\C(=O)N[C@@H]1C(=O)N2C(C(=O)OCOC(=O)C(C)(C)C)=C(COC(N)=O)CS[C@H]12)c1csc(N)n1", "Potency": "inactive"}, {"smiles": "CC(COc1ccccc1)NC(C)C(O)c1ccc(O)cc1", "note": "(stereo not given)", "activity change, negative = cytotoxic": "0.445%"}, {"smiles": "CN1CCCCC1CCN1c2ccccc2Sc2ccc(S(C)=O)cc21", "note": "(stereo not given)", "activity change, negative = cytotoxic": "3.99%"}, {"smiles": "CC(O)CN(CCN(CC(C)O)CC(C)O)CC(C)O", "note": "(stereo not given)", "activity change, negative = cytotoxic": "18.1%"}, {"smiles": "CC1(C)[C@@H]2CC[C@@]1(C)C(=O)C2", "activity change, negative = cytotoxic": "10.2%"}, {"smiles": "N[C@H]1C(O)O[C@H](CO)[C@@H](O)[C@@H]1O", "note": "(stereo not given in full)", "activity change, negative = cytotoxic": "11%"}, {"smiles": "Cc1ccc(C(C)C)cc2c(C)ccc1-2", "activity change, negative = cytotoxic": "2.3%"}, {"smiles": "O=C(O)[C@@H]1CSCN1", "activity change, negative = cytotoxic": "3.23%"}, {"smiles": "CC1(C)OC(=O)NC1=O", "activity change, negative = cytotoxic": "-8.03%"}, {"smiles": "CCN(CC)CCCC(C)Nc1c2ccc(Cl)cc2nc2ccc(OC)cc12", "note": "(stereo not given)", "activity change, negative = cytotoxic": "-17.3%"}, {"smiles": "C[C@]12C[C@H](O)[C@H]3[C@@H](CCC4=CC(=O)CC[C@@]43C)[C@@H]1CC[C@@H]2C(=O)CO", "activity change, negative = cytotoxic": "10.4%"}, {"smiles": "C[C@@H]1CC[C@@]2(OC1)O[C@H]1C[C@H]3[C@@H]4CC[C@H]5C[C@@H](O)CC[C@]5(C)[C@H]4CC(=O)[C@]3(C)[C@H]1[C@@H]2C", "activity change, negative = cytotoxic": "10.8% [at 4.81 µM]"}]}]}
